# PubChem BioAssay (NCATS)
# Results filed as inconclusive are left out. Unmarked numbers belong to inactive results. Activity calls are given as the source filed them. The call rests on the fitted dose curve; in most records, active means well fitted curve in the direction sought with a large enough effect; inconclusive means small, poorly fitted or top-dose-only effect, or another doubt; inactive means no such curve, though single readings can be large; an effect the other way counts as inactive or inconclusive.
# Legend:
# [1] = Quantitative highthroughput screen to assess conditional lethalithy of NOMO1 cells grown in RPMI1640 with dialyzed fetal bovine serum (RPMI+ds) (AID 1963877); further: potency means the concentration at half of the fitted maximal effect; nearly all actives have a fitted effect of over 30% in size
# Outline: (§1)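 Each medium arm—HPLM with 10% dialyzed FBS, or RPMI1640 with 5 mM glucose and 10% untreated or dialyzed FBS—was screened against an 11-point, 3-fold compound titration for 48 h at 37 °C, with CellTiter-Glo luminescence as endpoint.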
# [2] = Quantitative highthroughput screen to assess conditional lethalithy of P12 Ichikawa cells grown in RPMI1640 with untreated serum (RPMI+s) (AID 1963881); settings: Potency: viability; further: potency means the concentration at half of the fitted maximal effect; nearly all actives have a fitted effect of over 35% in size
# Outline: as §1
# [3] = Quantitative highthroughput screen to assess conditional lethalithy of SEM cells grown in Human Plasma-Like Medium with dialyzed fetal bovine serum (HPLM+ds) (AID 1963882); further: nearly all actives have a fitted effect of over 35% in size; further: potency means the concentration at half of the fitted maximal effect; on viability: series mostly up to about 46 µM
# Outline: as §1
# [4] = Quantitative highthroughput screen to assess conditional lethalithy of SEM cells grown in RPMI1640 with dialyzed fetal bovine serum (RPMI+ds) (AID 1963884); further: nearly all actives have a fitted effect of over 35% in size; further: potency means the concentration at half of the fitted maximal effect;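 on viability: series mostly up to about 46 µM; 100% = DMSO control wells and 0% = empty wells without cells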
# Outline: as §1
# [5] = Quantitative highthroughput screen to assess conditional lethalithy of NOMO1 cells grown in Human Plasma-Like Medium with dialyzed fetal bovine serum (HPLM+ds) (AID 1963878); further: potency means the concentration at half of the fitted maximal effect; nearly all actives have a fitted effect of over 35% in size
# Outline: as §1
# [6] = Quantitative highthroughput screen to assess conditional lethalithy of P12 Ichikawa cells grown in Human Plasma-Like Medium with dialyzed fetal bovine serum (HPLM+ds) (AID 1963879); settings: Potency: viability
# Outline: as §1
# [7] = Cellular viability qHTS for adrenocortical cancer (ACC) cell line SW-13 (AID 1963989); settings: SW-13 ACC cells viability, CellTiter-Glo, 48 h; activity (max response): hits give low values;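 further: cells grown in serum-free medium with ITS supplement; on the % scale 0 is the no-effect control and ±100 the full control effect; nearly all actives have a fitted effect of over 65% in size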
# Outline: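 IC50 and maximal-response values come from four-parameter logistic fits of titration data. SW-13 cells in serum-free medium received compounds (up to 46 uM final) for 48 h before CellTiter-Glo luminescence.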
# [8] = Cellular viability qHTS for adrenocortical cancer (ACC) cell line NCI-H295R (AID 1963990); further: nearly all actives have a fitted effect of over 60% in size; further: potency means the concentration at half of the fitted maximal effect
# Outline: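 Adrenocortical carcinoma cells, suspended at 300 000 cells/mL in serum-free DMEM plus ITS, rested overnight before pin transfer of compound. After two days' incubation, ATP-dependent luminescence was recorded and curve-fitted.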
smiles,measurement,setting,value
CC(C)(O)C=CC(=O)[C@](C)(O)[C@H]1[C@H](O)C[C@]2(C)[C@@H]3CC=C4[C@@H](C=C(O)C(=O)C4(C)C)[C@]3(C)C(=O)C[C@@]12C,Potency,[1],166 nM (active)
same,Potency,[2],148 nM (active)
same,Potency,[3],59 nM (active)
same,Potency,[4],66.2 nM (active)
C[C@@H]1[C@@H](CC(C[C@H]2O[C@@H]3O[C@]4(C)CC[C@@H]5[C@H](C)CC[C@@H]([C@H]2C)[C@@]35OO4)C[S+](=O)([O-])c2ccc(COC(=O)N(C)C)cc2)O[C@@H]2O[C@]3(C)CC[C@H]4[C@H](C)CC[C@@H]1[C@@]24OO3 (stereo not given in full),Potency,[5],418 nM (active)
same,Potency,[6],3320 nM (active)
CCOC(=O)c1cncn1[C@H](C)c1ccccc1,Potency,[3],inactive
same,Potency,[4],inactive
C[C@]12CC[C@@H]3[C@@H](CCC4=CC(=O)CC[C@@H]43)[C@@H]1CC[C@@H]2OC(=O)CCc1ccccc1,Potency,[3],inactive
same,activity (max response),[7],-2.06%
same,Potency,[8],inactive
C[C@H]1[C@H](O)[C@@H](C)/C=C/C=C/CC/C=C/C=C/C=C/C=C/[C@H](O[C@@H]2O[C@H](C)[C@@H](O)[C@H](N)[C@@H]2O)C[C@@H]2O[C@](O)(C[C@@H](O)[C@H](O)CC[C@@H](O)C[C@@H](O)C[C@@H](O)CC(=O)O[C@H]1C)C[C@H](O)[C@H]2C(=O)O,activity (max response),[7],-20.1%
same,Potency,[8],inactive
CN1C(=O)CN=C(c2ccccc2)c2cc(Cl)ccc21,activity (max response),[7],0.469%
same,Potency,[8],inactive
COP(=O)(OC)OC=C(Cl)Cl,activity (max response),[7],13.5%
same,Potency,[8],inactive
NC(=O)c1cc([N+](=O)[O-])cc([N+](=O)[O-])c1,activity (max response),[7],-5.23%
same,Potency,[8],3660 nM (active)
CN(C)CCc1c[nH]c2cccc(OP(=O)(O)O)c12,activity (max response),[7],-5.41%
same,Potency,[8],inactive
CCN(CC)CCN1C(=O)CN=C(c2ccccc2F)c2cc(Cl)ccc21,activity (max response),[7],2.24%
same,Potency,[8],inactive
Cc1c(Cl)c(=O)oc2cc(OP(=O)(OCCCl)OCCCl)ccc12,activity (max response),[7],-15.3%
same,Potency,[8],inactive
CCC(C)(C)c1ccc(O)cc1,activity (max response),[7],0.304%
same,Potency,[8],inactive
CN(C)CCc1c[nH]c2cccc(O)c12,activity (max response),[7],3.4%
same,Potency,[8],inactive
CC(C)=CCOc1c2occc2cc2ccc(=O)oc12,activity (max response),[7],-12.5%
same,Potency,[8],inactive
O=C(Nc1ccc(Br)cc1)c1cc(Br)cc(Br)c1O,activity (max response),[7],-19.7%
same,Potency,[8],10300 nM (active)
O=C1C=CC[C@@H]2[C@H]3CCCN4CCC[C@@H](CN12)[C@@H]34,activity (max response),[7],-3.97%
same,Potency,[8],inactive
